# High-throughput results as filed in PubChem BioAssay.
# A selection: hits, their analogues and other compounds. The true share with any hit is near 4.7%.
# RecA intein inh: Mtb RecA intein splicing inhibitors, primary screen, biochemical, fluorescence, HTS | cell-free RecA intein splicing | 290,000 compounds, 0.75% hits | Protein RecA (Mycobacterium tuberculosis (strain ATCC 25618 / H37Rv)), P9WHJ3 | inhibition, % (no concentration beside the values) | AID 2221, 2009; in the data active means inhibition above about 30%;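 further: 0% = vehicle wells and 100% = reference inhibitor control wells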
# Target sequence (P9WHJ3 whole entry, looked up): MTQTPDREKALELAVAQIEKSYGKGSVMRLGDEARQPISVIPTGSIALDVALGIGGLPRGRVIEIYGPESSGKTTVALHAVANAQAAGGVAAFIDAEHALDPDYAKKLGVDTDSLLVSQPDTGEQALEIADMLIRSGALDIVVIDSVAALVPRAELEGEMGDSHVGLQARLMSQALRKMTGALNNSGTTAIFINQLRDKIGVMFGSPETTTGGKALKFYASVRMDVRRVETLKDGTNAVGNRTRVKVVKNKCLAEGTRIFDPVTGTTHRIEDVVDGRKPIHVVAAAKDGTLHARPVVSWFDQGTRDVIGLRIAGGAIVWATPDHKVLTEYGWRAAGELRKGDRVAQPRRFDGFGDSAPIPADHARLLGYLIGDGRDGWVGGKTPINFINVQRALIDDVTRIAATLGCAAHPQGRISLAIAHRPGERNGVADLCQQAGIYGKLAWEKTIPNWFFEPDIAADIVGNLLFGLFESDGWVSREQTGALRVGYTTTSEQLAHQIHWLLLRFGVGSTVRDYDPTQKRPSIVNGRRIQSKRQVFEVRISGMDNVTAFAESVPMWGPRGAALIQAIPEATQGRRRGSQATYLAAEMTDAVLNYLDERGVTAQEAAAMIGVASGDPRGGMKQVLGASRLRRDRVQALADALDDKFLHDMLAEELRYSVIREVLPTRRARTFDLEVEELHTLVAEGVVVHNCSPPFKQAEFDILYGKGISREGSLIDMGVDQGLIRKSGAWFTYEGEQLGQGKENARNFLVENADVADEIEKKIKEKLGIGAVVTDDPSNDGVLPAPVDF
# 3CLpro inhibitor: SARS-CoV 3CLpro protease inhibitors, primary screen, biochemical, quenched FRET | recombinant SARS-CoV 3CLpro, quenched FRET peptide cleavage | inhibition, % at 6 µM | 290,000 compounds, 0.14% hits | AID 1706, 2009; in the data active means inhibition above about 12%
# DUSP3 inh: VHR1 phosphatase inhibitors, primary screen, biochemical, absorbance, uHTS; Dual specificity protein phosphatase 3 (Homo sapiens), P51452; recombinant VHR phosphatase, pNPP absorbance; inhibition, % at 13.3 µM; 290,000 compounds, 0.52% hits; AID 1654, 2009; in the data active means inhibition above about 50%
# Mtb FBA inh: Mtb FBA enzyme inhibitors, primary screen, biochemical, fluorescence, strain H37Rv; Fructose-bisphosphate aldolase (Mycobacterium tuberculosis (strain ATCC 25618 / H37Rv)), …; purified M. tuberculosis FBA, fluorescence read-out; inhibition, % at 1 µM; 360,000 compounds, 2.3% hits; AID 588726, 2011; in the data active means inhibition above about 27%;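 further: 0% = vehicle and 100% = reference inhibitor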
# GDH-TPI inh: GDH-TPI coupling enzyme inhibitors, primary screen, artefact control for M. tuberculosis FBA inhibitor project, biochemical, absorbance, full deck. GDH-TPI coupled enzyme counterscreen, NADH absorbance. inhibition, % at 4.8 µM. 360,000 compounds, 1.2% hits;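 further: 0% = DMSO wells and 100% = wells lacking the enzyme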
# CCHF vOTU inh: CCHFV vOTU protease inhibitors, primary screen, biochemical, Pep-AMC substrate, fluorescence; 370,000 compounds, 0.55% hits; inhibition, % at 11.5 µM; Crimean-Congo hemorrhagic fever virus L polyprotein viral ovarian tumor (vOTU) protease …; AID 651958, 2012; further: 0% = vehicle wells with enzyme and 100% = no enzyme wells
# Numbers without * were called inactive; i = inactive; . = no result given; + = active, no number. Unless noted, no stated cut-off is given here; in the data, active means inhibition above about 30%; inactive means the rest.
SMILES,RecA intein inh,3CLpro inhibitor,DUSP3 inh,Mtb FBA inh,GDH-TPI inh,CCHF vOTU inh
S=c1ncc2[nH]c(=S)[nH]c2[nH]1,.,.,.,1,36*,.
CC(=O)Nc1nc2n(n1)C(c1ccccc1)C=C(c1ccccc1)N2 (stereo unspecified),-449,-2,21,50*,6,.
Cc1ccccc1Cc1c(C)nc2c(C(=O)NCc3ccco3)cnn2c1C,17,1,21,48*,6,.
Cc1cccn2cc(-c3c[nH]c4ccccc34)nc12,-1,-3,17,195*,4,-63
CC(C)Oc1ccccc1C1CC(=O)Nc2c1c(=O)n(C)c(=O)n2C (stereo unspecified),-1,-4,59*,.,.,.
COc1ccc(C(=O)N/C(=C\c2cn(C)c3ccccc23)C(=O)NCCCn2ccnc2)cc1,3,-2,6,-1,41*,18
COc1ccc(/C=C2\CC3(OC(=O)c4ccccc4)CCCN2C3)cc1 (stereo unspecified),.,.,.,.,.,11
O=C1CSC(c2cccc([N+](=O)[O-])c2)N1c1ccc(O)cc1 (stereo unspecified),-4,-2,-6,2,-1,-1
Nc1nccnc1C(=O)OCC(=O)C12CC3CC(CC(C3)C1)C2,-1,.,.,127*,8,-27
COc1ccc(C(=O)NNC(=S)NC(=O)c2cc(-c3ccccc3)nc3ccccc23)cc1,1,8,20,2,33*,16
Cc1ccc(-c2ccc(/C=N\n3cnnc3)o2)c(Br)c1,-2,1,-13,5,45*,2
O=C(C(=O)N1CCC(c2ccccc2)CC1)c1cccc([N+](=O)[O-])c1,.,.,.,.,.,-7
CC(C)(C)C(=O)N1CCC[C@]2(CC[C@H](CCC#N)O2)C1,.,.,.,.,.,-3
S=C(Nc1cccc(Cl)c1)Nc1cccc2cnccc12,.,1,51*,-2,14,.
CCN(C[C@H]1N[C@@](CC)(C(=O)OC)[C@H]2C(=O)N(C)C(=O)[C@@H]12)C(=O)c1ccccc1,.,.,.,2,-1,-4
O=C1/C(=C/c2ccccc2)CN(C(=O)CCN2CCOCC2)C/C1=C\c1ccccc1,.,.,.,3,37*,-15
CCCC[C@H]1C2CC(OC(=O)Nc3cccc(Cl)c3)C(C2)[C@H]2CCCCN21 (stereo partly specified),.,.,.,.,.,4
COCCCn1c(=NC(=O)c2ccccc2)c(C#N)cc2c(=O)n3cccc(C)c3nc21,-420,-2,45,174*,-6,-113
Cc1ccc(OCC(=O)Nc2ccccc2N2CCOCC2)c(C)c1,7,3,52*,4,3,7
S=c1sscc1-c1ccccc1,.,.,.,-6,3,-15
COc1ccc(C2=NS(=O)(=O)N(C)C(C(=O)N3CCC(C)CC3)=C2)cc1,-6,-1,13,0,31*,6
Cc1ccccc1NC(=O)[C@@H]1CC(=O)O[C@@H]1c1ccccc1,.,.,.,.,.,-4
CCO/C=C1/C(=O)N(c2ccc(OC)cc2)C(=O)c2ccccc21,3,2,8,12,-1,7
O=[N+]([O-])c1c(Nc2ccccc2)ccc2nonc12,1,2,-13,-17,-6,4
O=C(c1cccc(S(=O)(=O)N2CCOCC2)c1)N(Cc1nnc(-c2ccccc2Cl)o1)C1CC1,-1,.,.,3,6,11
SMILES,RecA intein inh,3CLpro inhibitor,DUSP3 inh,Mtb FBA inh,GDH-TPI inh,CCHF vOTU inh
Cn1c(=O)c2c(nc3n2CC(CO)O3)n(C)c1=O (stereo unspecified),-1,-3,59*,-1,15,4
CN(C)c1ccc2c(=O)cc[nH]c2c1,.,.,.,+,.,-402
Cn1cnc([N+](=O)[O-])c1Sc1ccc(C(C)(C)C)cc1,31*,4,-22,3,4,12
CC(C)C[C@@H](CN1CCC[C@H]1CN1C(=O)C(=O)NC[C@@H]1Cc1ccc(O)cc1)N1C[C@H](Cc2ccc(O)cc2)N(CCc2ccccc2)C(=O)C1=O,.,.,.,.,.,12
COc1ccc2cc3cc(C(=O)NCCCN4CCOCC4)oc3nc2c1,-6,1,21,+,33*,-259
CCC(=O)N1CCC1(C)C(=O)Nc1ncc(C)s1 (stereo unspecified),.,.,.,0,2,-1
Cc1[nH]n2c(=O)c3c(nc2c1-c1ccc(F)cc1)CCCC3,-4,0,15,5,4,0
CN(c1ccccc1)S(=O)(=O)c1ccc(C(=O)Nc2ncccc2O)cc1,4,.,.,4,7,0
Cc1onc(-c2ccccc2)c1C(=O)N1CCN(Cc2ccccc2)CC1,.,-4,10,-3,2,-3
CC(C)(Oc1ccc(Cl)cc1)C(=O)NC1=NN(c2ccccc2)C(=O)C1,12,5,-5,1,10,5
CCCCn1c(O)c(/C=N/N2CCOCC2)c(=O)[nH]c1=S,-3,-3,32,3,37*,-5
c1ccc2c(-c3nc4ncccc4o3)cccc2c1,2,-4,21,+,-2,-205
Cc1nc(CCNC(=O)CC2C(=O)NCCN2CC(C)C)nc2c1CCC2 (stereo unspecified),-5,2,20,4,5,-6
Cc1ccc(S(=O)(=O)N2C[C@H]3n4c(=O)ccc(=O)n4C[C@H](OC(=O)NCC4CCCCC4)[C@@]3(O)C2)cc1,.,.,.,0,6,1
COc1ccc(C(=O)COC(=O)c2sc(C)nc2C)cc1F,.,.,.,0,14,-14
CCOc1ccccc1-n1c(=S)sc2c(=O)n(-c3ccc(C)cc3)c(=S)[nH]c21,-1,4,28,-3,2,-4
CCOc1ccc(C(=O)NCc2ccc3c(c2)OCO3)cc1,0,1,-14,4,-3,2
CCN(CC)C(=O)c1cc2c(=O)n3ccccc3nc2s1,-65,-9,32,186*,24,-171
COc1ccc(Nc2nc(NCCCN3CCOCC3)nc(N)c2[N+](=O)[O-])cc1,.,2,0,-2,24,-4
Cc1ccc2c(c1)Cc1nc3ccccc3nc1-2,4,2,-12,57*,8,-66
COc1cc(/C=N/Nc2nc(=O)[nH]nc2C)ccc1O,-5,-1,9,-6,32*,11
CCOC(=O)c1ccc(-c2ccc(/C=N/NC(=O)Cc3nnc(N)s3)o2)cc1,.,2,21,21,40*,-18
COC(=O)c1ccc(-c2ccc(/C=N/N3C(=O)C4C5C=CC(C6CC56)C4C3=O)o2)cc1 (stereo unspecified),1,-2,5,4,34*,9
